ERK AVP inh: blocks ERK signaling stimulated by vasopressin; HEK293-V1b, vasopressin-stimulated pERK AlphaScreen; Potency, µM (doses to about 57.5 µM), most hits filed as inhibitors; AID 995; 72,000 tested, 0.99% active; note: nearly all actives have a fitted effect of over 55% in size
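HEK293 cells stably expressing V1b receptor, seeded overnight in 1% FBS, were treated with compounds for 30 min at 37C, then stimulated 5 min with 25 nM vasopressin; phospho-ERK read by AlphaScreen SureFire after lysis.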
Imprint erasure: inducers of genomic imprint erasure in mouse ES cells | mouse ES Peg3-LacZ reporter, beta-gal luminescence, 40 h | Potency, µM (highest dose often 60.7 µM), actives largely listed as activators | 110,000 tested, 0.02% active | AID 1948
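Readout: BetaGlo luminescence (5 min, room temp) for LacZ from the normally silent maternal Peg3 allele in female Peg3LacZ-Neo ES cells. Cells 300/well, 40 h, 37C, 5% CO2. Data normalized per plate to negative controls.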
IkB signaling: IkB pathway inhibition in ABC-DLBCL cells; Potency, µM (doses to about 57.1 µM); ABC-DLBCL IkBa-CBG/CBR dual luciferase ratio, 4 h; response scale: scaled: untreated 0%, proteasome inhibitor 100%; 110,000 tested, 0.04% active; active = well fitted curve in the direction sought with a large enough effect in the signal ratio, not every such curve was filed as active; inconclusive = small, poorly fitted or top-dose-only effect, or a change in a side signal; the % refers to the signal ratio;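 note: the direction sought is a rising ratio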
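Luminescence ratio of IκBα-fused green versus native red beetle luciferase in OCI-Ly3 cells, 4 h post-doxycycline with compound; red signal alone, scaled from basal (0%) to zero light (-100%), flagged nonspecific or cytotoxic effects.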
CRE-bla Fsk: modulators of forskolin-stimulated CRE signaling in CHO cells; AID 662; CHO CRE-bla reporter (cAMP response element driving beta-lactamase), forskolin EC10, beta-lactamase ratio; Potency, µM (top dose mostly 38.2 µM), hits mostly activators; 71,000 tested, 2.5% active; active = well fitted activation curve with a large enough effect in the signal ratio, with a control signal flat, not every such curve was filed as active; inconclusive = small, poorly fitted or top-dose-only effect, or effect the other way, or a change in a side signal; the % refers to the signal ratio
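Forskolin analogue NKH 477 at EC10 stimulated CRE-driven beta-lactamase in CHO cells alongside compound dilution series. Beta-lactamase was measured with CCF4, excitation 405 nm, emission ratio 460/530 nm.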
Large screens that a line does not name were inactive. The sample as a whole holds a higher share of hits than the screen did. Unless noted, calls come from the whole dose curve; as a rule, active = well fitted curve in the direction sought with a large enough effect; inconclusive = small, poorly fitted or top-dose-only effect, or another doubt; inactive = no such curve, though single readings can be large; an effect the other way counts as inactive or inconclusive.

CCOc1ccc(OCC)c(NC(=O)CSc2nc3c(c(=O)n(C)c(=O)n3C)n2C)c1	IkB signaling inconclusive (no result: Imprint erasure)
c1ccc(-c2cc(-c3nc(-c4ccccn4)no3)c3ccccc3n2)cc1	ERK AVP inh inconclusive, CRE-bla Fsk 3.16µM
CCN1C(=O)CC(N2CCN(c3ccc(Cl)cc3)CC2)C1=O (stereo not drawn)	none
O=C1C2=C(Nc3cc([N+](=O)[O-])ccc3N2)O[C@@H]1c1ccc([C@H]2OC3=C(Nc4ccc([N+](=O)[O-])cc4N3)C2=O)cc1	none
N#Cc1ccccc1-c1nc(NCCN2CCOCC2)c2ccccc2n1	CRE-bla Fsk inconclusive
N#Cc1cc2c(nc1SCC(=O)Nc1nccs1)CCCCC2	CRE-bla Fsk inconclusive
O=[N+]([O-])c1ccc(-c2nc(-c3ccc(F)cc3)c(-c3ccncc3)[nH]2)cc1	ERK AVP inh 20µM (no result: IkB signaling, CRE-bla Fsk)
CCC(=O)/C=C/C1C(C)=CCCC1(C)C (stereo not drawn)	none
Oc1[nH]c2ccccc2c1C1=NCCCC1	CRE-bla Fsk 15.8µM
N[C@H](Cc1ccc(F)cc1)C(=O)O	none (no result: Imprint erasure)
Cc1cccc(S(=O)(=O)c2c(N)n(/N=C/c3ccco3)c3nc4ccccc4nc23)c1	CRE-bla Fsk 3.98µM
Cn1c(C(=O)N2CCN(C(=O)c3ccco3)CC2)cc2c(=O)n3ccccc3nc21	CRE-bla Fsk 12.6µM
O=C1CC(O)(C(F)F)Oc2ccc3ccccc3c21 (stereo not drawn)	CRE-bla Fsk inconclusive
COc1ccc(C2c3c(-c4cc(Cl)c(C)cc4O)n[nH]c3C(=O)N2Cc2cccnc2)cc1OC (stereo not drawn)	ERK AVP inh inconclusive, IkB signaling inconclusive, CRE-bla Fsk 3.16µM
CCOC(=O)N1CCN(C(=O)c2ccc3c(=O)n(Cc4ccc(Cl)cc4)c(=S)[nH]c3c2)CC1	ERK AVP inh inconclusive
CC1(C)OC[C@@H]2O[C@H](n3cnc4c(N)nc(Cl)nc43)[C@@H](OS(C)(=O)=O)[C@@H]2O1	none
CCCCS(=O)(=O)/C=C\C1C2C=CC(C2)C1S(=O)(=O)CCCC (stereo not drawn)	none
CCCn1c(-c2ccc(OC)cc2)nc2nc3ccccc3nc21	CRE-bla Fsk 10µM
c1ccc(CNc2nc(-c3cccnc3)nc3ccccc23)cc1	ERK AVP inh inconclusive, CRE-bla Fsk inconclusive
COc1ccc(C(c2sc3ncnn3c2O)N2CC(C)OC(C)C2)cc1OC (stereo not drawn)	CRE-bla Fsk 13µM (no result: ERK AVP inh)
CC1(C)CC(=O)c2cnn(-c3nc4ccccc4[nH]3)c2C1	none
C=C[C@@]1(C)CC(=O)[C@@]2(O)[C@@]3(C)[C@@H](O)CCC(C)(C)[C@@H]3[C@H](OC(=O)CCN(C)C)[C@H](OC(C)=O)[C@@]2(C)O1	ERK AVP inh 1µM, CRE-bla Fsk 0.0501µM
C[C@H]1CN(S(=O)(=O)c2cccc3cnccc23)CCN1	none (no result: Imprint erasure)
O=c1cc(-c2ccccc2)oc2cc(O[C@H]3O[C@H](CO)[C@@H](O)[C@H](O)[C@@H]3O)c(O)c(O)c12	none (no result: ERK AVP inh, Imprint erasure)
CCOc1ccc(S(=O)(=O)Nc2cc(OC)ccc2OC)cc1	IkB signaling inconclusive, CRE-bla Fsk 12.6µM
C=CCn1c(C)cc(C(=O)CSc2nc3ccccc3c(=O)[nH]2)c1C	ERK AVP inh 20µM, IkB signaling inconclusive, CRE-bla Fsk inconclusive
O=C(O)[C@H]([C@H]1NCCS1)N1Cc2ccccc2C1	none (no result: Imprint erasure)
CN1CCc2c(sc3c2C(=O)NC(c2ccc4c(c2)OCO4)N3)C1 (stereo not drawn)	CRE-bla Fsk 0.5µM
CN(Cc1ccccc1)C(=O)[C@H](Cc1ccc2ccccc2c1)NC(=O)[C@@H]1C[C@@H](O)CN1C(=O)c1cn(C)c2ccccc12	none (no result: ERK AVP inh, IkB signaling, CRE-bla Fsk)
CCOc1ccc(-c2[nH]nc3c2C(c2ccc4c(c2)OCO4)C(C#N)=C(N)O3)cc1OC (stereo not drawn)	CRE-bla Fsk 2.5µM
Cc1cc(C)c(Cn2c(=O)n(CCCC(=O)NCc3ccco3)c(=O)c3ccccc32)c(C)c1	CRE-bla Fsk 10µM
COc1cc(Nc2nc(SCC#N)nc3ccccc23)cc(OC)c1OC	CRE-bla Fsk inconclusive
CSc1ccc(CNc2ncc(-c3ccccc3)n2C)cc1	none (no result: ERK AVP inh, CRE-bla Fsk)
CC(=O)CCc1oc2ccc(NC(C)=O)cc2c1-c1ccc(C)o1	ERK AVP inh 31.6µM
COc1cc2c(cc1OC)C(COc1ccc3c(C)cc(=O)oc3c1)N(C(=O)c1ccco1)CC2 (stereo not drawn)	CRE-bla Fsk 1.6µM
COc1cc(NS(=O)(=O)c2ccc(C)cc2)c2ncccc2c1	IkB signaling 1.26µM, CRE-bla Fsk inconclusive
COc1ccc(OC)c(-c2cc(C(=O)Nc3c(C)nn(Cc4ccc(Cl)cc4)c3C)no2)c1	IkB signaling inconclusive, CRE-bla Fsk 4µM
N#CCCn1c(=O)c(-c2cccs2)nc2cnc(OCc3ccccc3)nc21	CRE-bla Fsk 1.3µM (no result: Imprint erasure)
C=CCSc1nc2c(c(=O)[nH]c(=O)n2C)n1CC	CRE-bla Fsk inconclusive
COc1ccc2nc3c(c(-c4ccccc4)c2c1)CCC3	CRE-bla Fsk 10µM (no result: IkB signaling)
COc1cc(OC)c(-c2nn3c(C4CCCCC4)nnc3s2)cc1OC	ERK AVP inh inconclusive, CRE-bla Fsk 3.98µM
CCCn1c(C)nc2c(NCCCCN(C)C)nc(C)nc21	none (no result: IkB signaling)
CCCNC(=O)c1ccc2c(c1)ncn2-c1ccccc1OC	IkB signaling inconclusive
COc1ccc(OC)c(-c2cc(C(=O)Nc3c(C)nn(Cc4ccccc4)c3C)no2)c1	ERK AVP inh inconclusive, IkB signaling inconclusive, CRE-bla Fsk 5µM
C/C(=N/O)c1ccc2cc(Br)c3ccccc3c2c1	none
CCCCCCC(=O)Cc1cc(OC)c(OC)cc1/C=C(/C(C)=O)C(=O)OC	none (no result: Imprint erasure, IkB signaling, CRE-bla Fsk)
O=C1c2ccccc2-c2nc3ncnn3c(-c3ccccc3Cl)c21	CRE-bla Fsk 12.6µM
COC(=O)NC(CC(C)=O)c1cccs1 (stereo not drawn)	none (no result: Imprint erasure, IkB signaling, CRE-bla Fsk)
O=C(O[C@@H]1Cc2c(O)cc(O)cc2OC1c1ccc(O)c(O)c1)c1cc(O)c(O)c(O)c1 (stereo partly drawn)	none (no result: IkB signaling, CRE-bla Fsk)
O=C1[C@H]2[C@H]3[C@H](O)[C@H](O)C/C(=N/OC[C@@H](O)COCc4ccco4)[C@@H]3CC[C@@H]2C(=O)N1Cc1ccc2c(c1)OCO2	none (no result: Imprint erasure, IkB signaling, CRE-bla Fsk)
CN1CCc2c(sc3c2C(=O)NC(/C=C/c2ccco2)N3)C1 (stereo not drawn)	ERK AVP inh 16µM
CCCCNc1nc(C)nc2c1nc(C)n2CCC	CRE-bla Fsk 10µM (no result: IkB signaling)
c1csc(CNc2ncncc2-c2ccc3c(c2)OCO3)c1	ERK AVP inh 6.31µM, CRE-bla Fsk inconclusive
CCCn1c(C)nc2c(NC3CCN(Cc4ccccc4)C3)nc(C)nc21 (stereo not drawn)	CRE-bla Fsk inconclusive (no result: IkB signaling)
CC(C)CC1N=C2c3ccccc3N=C(SCc3cc(=O)n4ccccc4n3)N2C1=O (stereo not drawn)	CRE-bla Fsk 3.2µM

Screens: PubChem BioAssay, National Center for Advancing Translational Sciences (NCATS)
